This test addresses Uracil-DNA glycosylase (Escherichia coli (strain K12)) (UniProt P12295). Kind of test: E. coli UDG inhibitors, confirmation, counter-screen for APOBEC3G inhibitor project, biochemical, single concentration, fluorescence, FAM/TAMRA oligo (AID 504715).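 Also: plate controls were DMSO wells with UDG and oligo for no effect and DMSO wells lacking both for full effect; inhibitors lower the FAM signal released by uracil excision and alkaline cleavage.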 As to conditions: UDG counterscreen, at 20 µM, active compounds read high. (Counterscreens check selectivity or assay interference.)

Structures are written as SMILES. Some of the results follow. A number with no mark means an inactive call.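 The calls were made as follows: active = compounds giving 40% or more inhibition at 20 µM in any one of the three replicates; inactive = the rest.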

Chain of Uracil-DNA glycosylase (Escherichia coli (strain K12)) (P12295 whole entry, looked up): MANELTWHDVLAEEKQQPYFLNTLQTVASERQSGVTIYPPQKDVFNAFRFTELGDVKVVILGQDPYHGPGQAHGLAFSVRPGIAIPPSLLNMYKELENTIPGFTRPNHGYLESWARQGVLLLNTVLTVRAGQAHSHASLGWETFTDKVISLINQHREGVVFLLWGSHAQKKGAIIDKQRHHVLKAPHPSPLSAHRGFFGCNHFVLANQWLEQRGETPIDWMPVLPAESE

Usually inhibition stands for the change of the read-out against control, counted positive when it falls. As for `COC(=O)N(c1ccc(OC)cc1)P1(=S)OCCC(C)O1` (stereo unspecified), the inhibition was -3.68%.

Source of the values: PubChem BioAssay AID504715 (Sanford-Burnham Center for Chemical Genomics, 2011).
